# Measurements taken from ChEMBL document CHEMBL1961873, “Compounds: GSK PKIS; Assays: Nanosyn kinase panel” (2012).
# How the values were obtained:
# [1] = biological target: T1, Inhibitor of nuclear factor kappa-B kinase subunit epsilon (Homo sapiens) (UniProt Q14164); conditions: at 1 µM;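 note: reported values are averaged percent inhibition figures against human IKKε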
# T1 sequence (whole entry): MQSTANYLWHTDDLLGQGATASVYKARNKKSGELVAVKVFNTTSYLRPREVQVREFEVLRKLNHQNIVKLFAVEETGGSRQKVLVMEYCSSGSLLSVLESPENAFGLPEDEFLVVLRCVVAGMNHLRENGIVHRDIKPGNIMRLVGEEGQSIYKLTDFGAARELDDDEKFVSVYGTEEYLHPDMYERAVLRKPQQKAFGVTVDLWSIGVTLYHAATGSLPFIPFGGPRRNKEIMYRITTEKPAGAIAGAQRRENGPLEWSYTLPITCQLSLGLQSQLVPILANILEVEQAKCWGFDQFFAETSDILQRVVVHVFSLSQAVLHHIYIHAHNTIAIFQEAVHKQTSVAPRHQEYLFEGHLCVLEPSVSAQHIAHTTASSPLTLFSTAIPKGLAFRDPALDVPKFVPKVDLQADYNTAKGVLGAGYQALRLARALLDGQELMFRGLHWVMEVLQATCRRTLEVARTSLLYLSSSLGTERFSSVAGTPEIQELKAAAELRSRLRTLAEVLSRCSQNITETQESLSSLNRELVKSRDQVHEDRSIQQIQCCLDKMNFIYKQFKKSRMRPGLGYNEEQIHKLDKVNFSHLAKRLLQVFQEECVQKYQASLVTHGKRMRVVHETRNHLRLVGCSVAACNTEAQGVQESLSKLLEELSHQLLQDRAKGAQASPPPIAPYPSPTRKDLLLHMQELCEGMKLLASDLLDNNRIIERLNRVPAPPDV
# [2] = biological target: T2, Serine/threonine-protein kinase Nek1 (Homo sapiens) (UniProt Q96PY6); conditions: at 0.1 µM
# T2 sequence (whole entry): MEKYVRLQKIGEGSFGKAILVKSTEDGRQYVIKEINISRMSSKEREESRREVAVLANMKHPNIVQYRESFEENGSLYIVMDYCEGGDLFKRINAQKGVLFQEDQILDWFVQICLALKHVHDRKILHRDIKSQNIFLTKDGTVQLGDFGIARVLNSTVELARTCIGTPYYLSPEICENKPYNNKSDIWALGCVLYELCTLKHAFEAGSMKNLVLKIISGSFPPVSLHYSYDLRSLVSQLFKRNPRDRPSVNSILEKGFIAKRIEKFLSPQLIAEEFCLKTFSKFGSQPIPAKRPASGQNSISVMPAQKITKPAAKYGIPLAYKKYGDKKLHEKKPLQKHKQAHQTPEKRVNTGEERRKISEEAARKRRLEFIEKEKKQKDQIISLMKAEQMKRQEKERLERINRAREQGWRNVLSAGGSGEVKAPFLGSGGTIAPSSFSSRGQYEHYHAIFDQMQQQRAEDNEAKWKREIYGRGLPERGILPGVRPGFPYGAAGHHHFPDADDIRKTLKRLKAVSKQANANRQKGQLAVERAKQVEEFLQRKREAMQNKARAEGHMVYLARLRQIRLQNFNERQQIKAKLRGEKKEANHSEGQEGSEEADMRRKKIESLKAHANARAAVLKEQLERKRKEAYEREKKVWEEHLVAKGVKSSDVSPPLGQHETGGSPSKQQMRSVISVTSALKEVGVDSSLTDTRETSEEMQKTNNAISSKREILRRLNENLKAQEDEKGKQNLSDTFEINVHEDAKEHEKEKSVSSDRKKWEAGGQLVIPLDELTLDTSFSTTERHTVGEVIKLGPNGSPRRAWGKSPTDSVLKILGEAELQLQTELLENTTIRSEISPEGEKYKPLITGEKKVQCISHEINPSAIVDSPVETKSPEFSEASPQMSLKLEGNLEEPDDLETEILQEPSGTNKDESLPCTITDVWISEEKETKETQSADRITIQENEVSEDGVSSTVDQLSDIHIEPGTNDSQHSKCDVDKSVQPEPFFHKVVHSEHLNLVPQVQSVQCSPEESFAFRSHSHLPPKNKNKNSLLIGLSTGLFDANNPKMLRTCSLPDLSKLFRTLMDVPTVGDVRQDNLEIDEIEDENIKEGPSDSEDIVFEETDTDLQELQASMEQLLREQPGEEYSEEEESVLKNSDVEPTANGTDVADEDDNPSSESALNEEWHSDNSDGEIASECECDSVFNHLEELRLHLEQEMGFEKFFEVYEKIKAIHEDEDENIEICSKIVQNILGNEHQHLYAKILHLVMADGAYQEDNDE
# [3] = biological target: T2, Serine/threonine-protein kinase Nek1 (Homo sapiens); conditions: at 1 µM
# [4] = biological target: T3, Serine/threonine-protein kinase Nek2 (Homo sapiens) (UniProt P51955); conditions: at 0.1 µM
# T3 sequence (whole entry): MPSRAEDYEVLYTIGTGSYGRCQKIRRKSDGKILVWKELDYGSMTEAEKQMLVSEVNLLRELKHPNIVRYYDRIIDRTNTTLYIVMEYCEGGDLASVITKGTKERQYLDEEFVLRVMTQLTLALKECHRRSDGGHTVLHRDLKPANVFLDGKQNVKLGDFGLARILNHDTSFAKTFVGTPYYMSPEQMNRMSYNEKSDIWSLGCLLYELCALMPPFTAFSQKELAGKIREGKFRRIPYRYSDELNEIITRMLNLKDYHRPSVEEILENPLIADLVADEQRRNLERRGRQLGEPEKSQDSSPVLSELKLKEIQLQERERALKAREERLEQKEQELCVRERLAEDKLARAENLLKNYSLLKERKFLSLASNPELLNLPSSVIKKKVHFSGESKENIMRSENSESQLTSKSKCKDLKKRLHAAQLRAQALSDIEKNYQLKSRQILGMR
# [5] = biological target: T3, Serine/threonine-protein kinase Nek2 (Homo sapiens); conditions: at 1 µM
# [6] = biological target: Serine/threonine-protein kinase Nek6 (Homo sapiens) (UniProt Q9HC98); conditions: at 0.1 µM
# [7] = biological target: Serine/threonine-protein kinase Nek6 (Homo sapiens) (UniProt Q9HC98); conditions: at 1 µM
# [8] = biological target: Serine/threonine-protein kinase Nek7 (Homo sapiens) (UniProt Q8TDX7); conditions: at 0.1 µM
# [9] = biological target: Serine/threonine-protein kinase Nek7 (Homo sapiens) (UniProt Q8TDX7); conditions: at 1 µM
# [10] = biological target: T4, Serine/threonine-protein kinase Nek9 (Homo sapiens) (UniProt Q8TD19); conditions: at 0.1 µM
# T4 sequence (whole entry): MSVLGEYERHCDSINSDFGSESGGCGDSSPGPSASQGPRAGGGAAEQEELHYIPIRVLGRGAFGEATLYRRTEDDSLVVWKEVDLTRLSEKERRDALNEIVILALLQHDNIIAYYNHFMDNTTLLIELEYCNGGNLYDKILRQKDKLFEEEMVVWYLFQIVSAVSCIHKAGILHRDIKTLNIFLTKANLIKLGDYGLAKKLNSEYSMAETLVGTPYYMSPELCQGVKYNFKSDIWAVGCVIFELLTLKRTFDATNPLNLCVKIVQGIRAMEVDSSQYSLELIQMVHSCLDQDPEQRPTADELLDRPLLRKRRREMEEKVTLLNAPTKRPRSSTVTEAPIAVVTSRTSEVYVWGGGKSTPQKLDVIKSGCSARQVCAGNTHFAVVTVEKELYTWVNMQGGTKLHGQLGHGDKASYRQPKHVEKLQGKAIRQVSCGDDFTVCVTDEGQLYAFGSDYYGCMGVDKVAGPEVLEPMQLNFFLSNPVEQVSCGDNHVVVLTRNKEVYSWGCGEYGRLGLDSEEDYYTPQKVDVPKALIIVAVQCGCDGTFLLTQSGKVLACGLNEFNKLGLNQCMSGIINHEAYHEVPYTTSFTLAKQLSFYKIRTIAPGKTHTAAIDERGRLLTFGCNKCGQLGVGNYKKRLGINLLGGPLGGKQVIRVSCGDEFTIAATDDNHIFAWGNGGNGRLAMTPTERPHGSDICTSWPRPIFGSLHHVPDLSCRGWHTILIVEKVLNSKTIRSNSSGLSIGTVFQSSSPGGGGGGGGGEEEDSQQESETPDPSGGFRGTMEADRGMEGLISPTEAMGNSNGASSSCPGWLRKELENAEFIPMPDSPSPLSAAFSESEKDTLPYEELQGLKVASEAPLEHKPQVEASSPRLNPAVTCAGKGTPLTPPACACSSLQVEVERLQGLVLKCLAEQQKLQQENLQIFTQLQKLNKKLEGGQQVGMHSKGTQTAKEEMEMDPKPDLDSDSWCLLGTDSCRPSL
# [11] = biological target: T4, Serine/threonine-protein kinase Nek9 (Homo sapiens); conditions: at 1 µM
# [12] = biological target: Serine/threonine-protein kinase PLK1 (Homo sapiens) (UniProt P53350); conditions: at 0.1 µM
# [13] = biological target: Serine/threonine-protein kinase PLK1 (Homo sapiens) (UniProt P53350); conditions: at 1 µM
# [14] = biological target: T5, Dual specificity protein kinase TTK (Homo sapiens) (UniProt P33981); conditions: at 0.1 µM
# T5 sequence (whole entry): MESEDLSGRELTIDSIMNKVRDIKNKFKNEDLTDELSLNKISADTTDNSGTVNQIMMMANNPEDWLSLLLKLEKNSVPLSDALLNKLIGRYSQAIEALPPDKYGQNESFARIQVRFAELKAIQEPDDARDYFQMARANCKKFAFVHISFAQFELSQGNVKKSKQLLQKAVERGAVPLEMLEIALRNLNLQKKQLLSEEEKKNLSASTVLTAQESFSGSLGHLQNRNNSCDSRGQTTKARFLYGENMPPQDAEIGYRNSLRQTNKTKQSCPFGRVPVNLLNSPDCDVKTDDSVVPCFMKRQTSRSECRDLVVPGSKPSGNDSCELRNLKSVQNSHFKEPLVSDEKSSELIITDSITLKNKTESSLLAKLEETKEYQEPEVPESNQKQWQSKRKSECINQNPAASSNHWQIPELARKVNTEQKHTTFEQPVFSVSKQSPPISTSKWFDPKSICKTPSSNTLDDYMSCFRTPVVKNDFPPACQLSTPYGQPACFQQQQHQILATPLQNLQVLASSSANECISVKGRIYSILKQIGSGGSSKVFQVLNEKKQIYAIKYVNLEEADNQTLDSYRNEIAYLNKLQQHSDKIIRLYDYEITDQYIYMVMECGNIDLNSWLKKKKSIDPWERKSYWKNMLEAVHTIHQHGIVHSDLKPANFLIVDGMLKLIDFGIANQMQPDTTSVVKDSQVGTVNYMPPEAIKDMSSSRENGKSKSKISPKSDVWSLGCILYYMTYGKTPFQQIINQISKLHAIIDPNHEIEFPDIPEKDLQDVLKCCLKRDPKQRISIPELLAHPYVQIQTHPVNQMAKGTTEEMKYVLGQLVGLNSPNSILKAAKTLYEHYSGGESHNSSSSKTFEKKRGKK
# [15] = tested on: T6, Receptor-type tyrosine-protein kinase FLT3 (Homo sapiens), P36888 [D835Y]; conditions: at 1 µM
# T6 sequence (whole entry): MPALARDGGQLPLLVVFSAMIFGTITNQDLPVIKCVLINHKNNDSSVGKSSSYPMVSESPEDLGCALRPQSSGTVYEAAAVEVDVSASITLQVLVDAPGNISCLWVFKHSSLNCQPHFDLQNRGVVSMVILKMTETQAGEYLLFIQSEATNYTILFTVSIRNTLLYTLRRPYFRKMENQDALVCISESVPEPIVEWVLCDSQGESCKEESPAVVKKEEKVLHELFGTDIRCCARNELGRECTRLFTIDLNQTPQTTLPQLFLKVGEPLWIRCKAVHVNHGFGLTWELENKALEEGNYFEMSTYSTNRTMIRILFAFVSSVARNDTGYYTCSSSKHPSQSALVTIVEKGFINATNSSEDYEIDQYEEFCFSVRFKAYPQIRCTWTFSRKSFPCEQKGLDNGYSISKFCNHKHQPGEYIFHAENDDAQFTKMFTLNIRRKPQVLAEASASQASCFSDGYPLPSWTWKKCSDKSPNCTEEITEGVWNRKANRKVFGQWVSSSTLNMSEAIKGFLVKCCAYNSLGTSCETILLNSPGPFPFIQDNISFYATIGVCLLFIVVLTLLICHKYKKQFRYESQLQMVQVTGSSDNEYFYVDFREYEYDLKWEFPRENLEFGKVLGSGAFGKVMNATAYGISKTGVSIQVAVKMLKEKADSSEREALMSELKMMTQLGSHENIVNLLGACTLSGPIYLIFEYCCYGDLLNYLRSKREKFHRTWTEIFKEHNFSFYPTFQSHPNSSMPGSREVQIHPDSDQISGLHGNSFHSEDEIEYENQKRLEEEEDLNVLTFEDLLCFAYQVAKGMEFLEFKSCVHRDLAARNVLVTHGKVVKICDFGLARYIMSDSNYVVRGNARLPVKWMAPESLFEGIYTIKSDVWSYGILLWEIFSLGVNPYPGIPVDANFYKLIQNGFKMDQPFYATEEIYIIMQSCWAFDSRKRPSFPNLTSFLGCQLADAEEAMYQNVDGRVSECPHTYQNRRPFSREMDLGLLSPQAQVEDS
# [16] = biological target: Vascular endothelial growth factor receptor 3 (Homo sapiens) (UniProt P35916); conditions: at 0.1 µM
# [17] = biological target: Vascular endothelial growth factor receptor 3 (Homo sapiens) (UniProt P35916); conditions: at 1 µM
# [18] = biological target: Macrophage colony-stimulating factor 1 receptor (Homo sapiens) (UniProt P07333); conditions: at 0.1 µM
# [19] = biological target: Macrophage colony-stimulating factor 1 receptor (Homo sapiens) (UniProt P07333); conditions: at 1 µM
# [20] = biological target: Tyrosine-protein kinase Fyn (Homo sapiens) (UniProt P06241); conditions: at 0.1 µM
# Sequence of Tyrosine-protein kinase Fyn (Homo sapiens) (P06241 2-537 limits assumed): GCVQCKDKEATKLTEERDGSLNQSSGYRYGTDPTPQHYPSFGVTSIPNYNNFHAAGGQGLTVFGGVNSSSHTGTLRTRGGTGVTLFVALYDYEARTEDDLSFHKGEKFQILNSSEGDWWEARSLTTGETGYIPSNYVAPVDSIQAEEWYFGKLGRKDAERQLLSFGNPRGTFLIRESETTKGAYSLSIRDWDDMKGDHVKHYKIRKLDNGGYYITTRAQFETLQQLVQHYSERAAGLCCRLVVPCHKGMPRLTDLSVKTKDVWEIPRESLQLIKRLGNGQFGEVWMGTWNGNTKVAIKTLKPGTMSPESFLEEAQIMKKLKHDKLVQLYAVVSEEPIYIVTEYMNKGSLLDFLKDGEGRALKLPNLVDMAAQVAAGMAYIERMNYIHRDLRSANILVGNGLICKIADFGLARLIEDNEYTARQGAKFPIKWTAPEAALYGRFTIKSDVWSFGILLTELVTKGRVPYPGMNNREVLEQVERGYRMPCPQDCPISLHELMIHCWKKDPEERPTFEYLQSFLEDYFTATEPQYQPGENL
# Sequence of Serine/threonine-protein kinase Nek7 (Homo sapiens) (Q8TDX7 whole entry, looked up): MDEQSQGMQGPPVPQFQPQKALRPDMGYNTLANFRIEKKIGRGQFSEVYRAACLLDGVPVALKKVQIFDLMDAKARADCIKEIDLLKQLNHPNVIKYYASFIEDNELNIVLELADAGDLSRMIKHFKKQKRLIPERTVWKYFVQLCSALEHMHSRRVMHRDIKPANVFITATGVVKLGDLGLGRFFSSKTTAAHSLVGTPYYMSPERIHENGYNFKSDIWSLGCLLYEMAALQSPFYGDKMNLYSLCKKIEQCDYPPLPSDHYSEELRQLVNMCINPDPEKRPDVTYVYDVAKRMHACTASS
# Sequence of Macrophage colony-stimulating factor 1 receptor (Homo sapiens) (P07333 whole entry): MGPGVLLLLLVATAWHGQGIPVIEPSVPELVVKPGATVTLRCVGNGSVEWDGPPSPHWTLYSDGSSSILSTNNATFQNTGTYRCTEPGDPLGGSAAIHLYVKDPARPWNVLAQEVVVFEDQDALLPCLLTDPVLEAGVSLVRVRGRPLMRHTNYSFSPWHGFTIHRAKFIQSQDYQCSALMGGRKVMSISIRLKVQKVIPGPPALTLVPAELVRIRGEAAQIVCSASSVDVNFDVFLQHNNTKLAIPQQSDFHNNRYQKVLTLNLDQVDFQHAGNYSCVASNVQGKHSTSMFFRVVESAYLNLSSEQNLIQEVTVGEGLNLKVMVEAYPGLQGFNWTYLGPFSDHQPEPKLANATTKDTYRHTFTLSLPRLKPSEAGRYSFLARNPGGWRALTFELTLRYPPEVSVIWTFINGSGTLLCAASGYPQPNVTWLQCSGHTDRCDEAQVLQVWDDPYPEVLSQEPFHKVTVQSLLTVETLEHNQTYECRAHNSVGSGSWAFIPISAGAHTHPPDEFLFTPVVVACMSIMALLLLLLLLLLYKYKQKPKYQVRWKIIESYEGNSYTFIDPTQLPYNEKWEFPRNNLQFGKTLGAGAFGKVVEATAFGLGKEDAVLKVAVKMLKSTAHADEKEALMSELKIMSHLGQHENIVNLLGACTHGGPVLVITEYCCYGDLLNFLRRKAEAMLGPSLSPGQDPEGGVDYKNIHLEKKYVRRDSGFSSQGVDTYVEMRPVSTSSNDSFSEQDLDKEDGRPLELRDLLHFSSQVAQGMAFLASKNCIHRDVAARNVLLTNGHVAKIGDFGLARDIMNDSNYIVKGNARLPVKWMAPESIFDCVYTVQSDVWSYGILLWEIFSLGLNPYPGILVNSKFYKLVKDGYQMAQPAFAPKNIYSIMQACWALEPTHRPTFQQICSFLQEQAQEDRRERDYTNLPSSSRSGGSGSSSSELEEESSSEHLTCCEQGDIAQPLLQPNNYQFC
# Sequence of Vascular endothelial growth factor receptor 3 (Homo sapiens) (P35916 whole entry): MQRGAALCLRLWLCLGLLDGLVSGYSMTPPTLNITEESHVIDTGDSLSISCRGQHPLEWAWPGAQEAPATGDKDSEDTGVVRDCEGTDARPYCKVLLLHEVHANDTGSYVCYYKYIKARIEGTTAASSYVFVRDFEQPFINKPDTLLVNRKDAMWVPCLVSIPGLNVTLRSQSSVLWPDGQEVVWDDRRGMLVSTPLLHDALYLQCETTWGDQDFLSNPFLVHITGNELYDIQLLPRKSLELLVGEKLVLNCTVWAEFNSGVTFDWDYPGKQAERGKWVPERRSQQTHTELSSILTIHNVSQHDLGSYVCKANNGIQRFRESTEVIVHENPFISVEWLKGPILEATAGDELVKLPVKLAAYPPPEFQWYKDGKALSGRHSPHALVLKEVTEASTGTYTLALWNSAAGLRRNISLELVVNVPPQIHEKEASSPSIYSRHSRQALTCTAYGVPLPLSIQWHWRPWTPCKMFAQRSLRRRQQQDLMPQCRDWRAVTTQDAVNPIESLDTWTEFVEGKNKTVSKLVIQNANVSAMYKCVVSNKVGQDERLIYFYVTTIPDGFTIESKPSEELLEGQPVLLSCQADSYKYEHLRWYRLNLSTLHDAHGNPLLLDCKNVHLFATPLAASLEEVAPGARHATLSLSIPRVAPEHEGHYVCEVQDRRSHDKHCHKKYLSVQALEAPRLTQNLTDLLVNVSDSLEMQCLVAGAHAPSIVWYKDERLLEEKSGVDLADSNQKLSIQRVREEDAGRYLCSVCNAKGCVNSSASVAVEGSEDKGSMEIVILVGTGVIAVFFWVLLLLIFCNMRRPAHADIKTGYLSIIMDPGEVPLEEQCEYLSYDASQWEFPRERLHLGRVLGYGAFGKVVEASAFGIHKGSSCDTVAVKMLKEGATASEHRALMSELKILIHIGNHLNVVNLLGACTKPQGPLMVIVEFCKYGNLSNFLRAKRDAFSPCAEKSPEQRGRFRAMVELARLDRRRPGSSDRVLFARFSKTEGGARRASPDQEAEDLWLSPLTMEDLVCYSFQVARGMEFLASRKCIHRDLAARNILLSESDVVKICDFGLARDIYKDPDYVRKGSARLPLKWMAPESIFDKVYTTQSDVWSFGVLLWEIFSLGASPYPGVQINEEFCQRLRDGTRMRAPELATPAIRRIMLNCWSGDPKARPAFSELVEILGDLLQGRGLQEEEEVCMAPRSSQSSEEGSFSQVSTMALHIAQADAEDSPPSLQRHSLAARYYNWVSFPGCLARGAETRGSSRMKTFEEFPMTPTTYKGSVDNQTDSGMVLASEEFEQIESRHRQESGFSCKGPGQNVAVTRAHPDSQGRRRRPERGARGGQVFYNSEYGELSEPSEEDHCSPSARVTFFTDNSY
# Sequence of Serine/threonine-protein kinase PLK1 (Homo sapiens) (P53350 whole entry): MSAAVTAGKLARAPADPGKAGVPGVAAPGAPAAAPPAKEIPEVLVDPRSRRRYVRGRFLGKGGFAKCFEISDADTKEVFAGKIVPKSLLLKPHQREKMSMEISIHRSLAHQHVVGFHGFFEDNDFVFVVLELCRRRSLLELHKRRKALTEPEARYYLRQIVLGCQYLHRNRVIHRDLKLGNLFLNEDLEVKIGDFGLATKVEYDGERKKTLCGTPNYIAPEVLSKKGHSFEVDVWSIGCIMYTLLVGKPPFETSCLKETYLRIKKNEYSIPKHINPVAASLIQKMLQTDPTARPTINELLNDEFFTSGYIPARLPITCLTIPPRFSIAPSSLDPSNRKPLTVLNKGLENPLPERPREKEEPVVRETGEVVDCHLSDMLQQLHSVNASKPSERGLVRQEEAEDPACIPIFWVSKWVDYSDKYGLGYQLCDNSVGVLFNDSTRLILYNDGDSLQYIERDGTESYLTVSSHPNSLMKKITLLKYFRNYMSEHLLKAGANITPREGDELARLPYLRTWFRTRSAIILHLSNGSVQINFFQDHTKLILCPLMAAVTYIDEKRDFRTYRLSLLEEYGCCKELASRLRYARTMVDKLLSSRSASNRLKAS
# Sequence of Serine/threonine-protein kinase Nek6 (Homo sapiens) (Q9HC98 whole entry): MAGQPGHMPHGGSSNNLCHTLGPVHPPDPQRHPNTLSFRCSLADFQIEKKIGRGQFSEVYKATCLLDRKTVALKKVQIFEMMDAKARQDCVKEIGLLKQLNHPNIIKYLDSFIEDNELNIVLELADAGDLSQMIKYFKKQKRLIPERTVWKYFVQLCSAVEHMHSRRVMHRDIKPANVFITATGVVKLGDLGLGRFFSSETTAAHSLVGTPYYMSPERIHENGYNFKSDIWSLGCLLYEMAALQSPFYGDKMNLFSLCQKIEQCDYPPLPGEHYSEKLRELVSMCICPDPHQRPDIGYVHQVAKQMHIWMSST
Compound,inhibition [1] [%],inhibition [2] [%],inhibition [3] [%],inhibition [4] [%],inhibition [5] [%],inhibition [6] [%],inhibition [7] [%],inhibition [8] [%],inhibition [9] [%],inhibition [10] [%],inhibition [11] [%],inhibition [12] [%],inhibition [13] [%],inhibition [14] [%],inhibition [15] [%],inhibition [16] [%],inhibition [17] [%],inhibition [18] [%],inhibition [19] [%],inhibition [20] [%]
C[C@@H](Oc1cc(-n2cnc3ccc(OC[C@@H](O)CO)cc32)sc1C(N)=O)c1ccccc1Cl,-0.86,13.6,55,3.01,19.7,-1.54,-3.82,0.63,0.36,62.4,91.4,92.2,93.5,1.27,8.15,3.69,22.8,0.22,9.24,0.14
COc1cc2ncnc(Nc3ccc(C)c(O)c3)c2cc1OC,6.95,3.4,5.46,5.78,7.02,3.27,4.18,4.88,4.92,6.41,11.6,2.93,2.77,9.85,2.41,97.5,107,4.29,6.14,12.8
